Experimental data taken from PubChem BioAssay AID1159580 (chemical genetic matrix, 2015).
“And” between values parts separate entries of the source, which are not always exact repeats. Equal values may be shown once. The campaign covered roughly 5,500 compounds. About 2,000 (36%) were called active. Inconclusive results (about 18%) are left out. Cut-off read from the data, not from the text of the source: active = normalized growth mostly below about 0.91 (no sharp cut-off); inconclusive = no clear call, values can overlap the other calls; inactive = mostly above about 0.92. The list shows a part of the results.

Assay: chemical genetic growth profiling, strain panel (AID 1159580);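 note: tested at 20 µM; growth read once vehicle control cultures reached saturation at 30 °C; 1 = growth at the plate median or of vehicle wells; lower values mean less growth of the strain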
Details: growth OD

Measured: normalized growth

O=C(CCCN1CCC2(CC1)C(=O)NCN2c1ccccc1)c1ccc(F)cc1
active: S. cerevisiae deletion strains, locus YOR083W, strain WHI5, stronger effect = lower value 0.879
inactive: S. cerevisiae deletion strains, locus YKL009W, strain mrt4, stronger effect = lower value 0.977 | S. cerevisiae deletion strains, locus YKL068W, stronger effect = lower value 0.99 | S. cerevisiae deletion strains, locus YKL085W, strain MDH1 (second series), stronger effect = lower value 0.986 | S. cerevisiae deletion strains, locus YKL085W, strain MDH1, stronger effect = lower value 0.986 | S. cerevisiae deletion strains, locus YKL160W, strain elf1, stronger effect = lower value 0.946 | S. cerevisiae deletion strains, locus YKL190W, strain CNB1, stronger effect = lower value 0.99 | S. cerevisiae deletion strains, locus YKR001C, strain vps1, stronger effect = lower value 0.999 | S. cerevisiae deletion strains, locus YKR026C, strain gcn3, stronger effect = lower value 0.985 | S. cerevisiae deletion strains, locus YKR091W, strain srl3, stronger effect = lower value 0.97 | S. cerevisiae deletion strains, locus YLL001W, strain dnm1, stronger effect = lower value 1.01 | S. cerevisiae deletion strains, locus YLL026W, stronger effect = lower value 0.978 | S. cerevisiae deletion strains, locus YLL041C, strain sdh2, stronger effect = lower value 0.988 | S. cerevisiae deletion strains, locus YLR027C, strain aat2, stronger effect = lower value 0.99 | S. cerevisiae deletion strains, locus YLR039C, strain RIC1, stronger effect = lower value 0.995 | S. cerevisiae deletion strains, locus YLR058C, strain SHM2, stronger effect = lower value 0.975 | S. cerevisiae deletion strains, locus YLR102C, strain apc9, stronger effect = lower value 0.995 | S. cerevisiae deletion strains, locus YLR113W, strain HOG1, stronger effect = lower value 1.01 | S. cerevisiae deletion strains, locus YLR221C, strain rsa3, stronger effect = lower value 1.02 | S. cerevisiae deletion strains, locus YLR258W, strain gsy2, stronger effect = lower value 0.986 | S. cerevisiae deletion strains, locus YLR262C, strain YPT6 (second series), stronger effect = lower value 0.995 | S. cerevisiae deletion strains, locus YLR262C, strain YPT6, stronger effect = lower value 0.955 | S. cerevisiae deletion strains, locus YLR268W, strain sec22, stronger effect = lower value 0.93 | S. cerevisiae deletion strains, locus YLR320W, strain mms22, stronger effect = lower value 0.993 | S. cerevisiae deletion strains, locus YLR330W, strain CHS5, stronger effect = lower value 1 | S. cerevisiae deletion strains, locus YLR342W, strain FKS1 (second series), stronger effect = lower value 1.04 | S. cerevisiae deletion strains, locus YLR342W, strain FKS1, stronger effect = lower value 0.972 | S. cerevisiae deletion strains, locus YLR357W, strain rsc2, stronger effect = lower value 0.953 | S. cerevisiae deletion strains, locus YLR370C, strain arc18, stronger effect = lower value 0.98 | S. cerevisiae deletion strains, locus YLR371W, strain rom2, stronger effect = lower value 0.991 | S. cerevisiae deletion strains, locus YLR384C, strain iki3, stronger effect = lower value 0.982 | S. cerevisiae deletion strains, locus YLR418C, strain cdc73, stronger effect = lower value 0.976 | S. cerevisiae deletion strains, locus YML016C, strain PPZ1, stronger effect = lower value 0.995 | S. cerevisiae deletion strains, locus YML032C, strain rad52, stronger effect = lower value 0.991 | S. cerevisiae deletion strains, locus YML120C, strain ndi1, stronger effect = lower value 0.984 | S. cerevisiae deletion strains, locus YML124C, strain tub3, stronger effect = lower value 0.989 | S. cerevisiae deletion strains, locus YMR058W, strain fet3, stronger effect = lower value 0.987 | S. cerevisiae deletion strains, locus YMR078C, strain ctf18, stronger effect = lower value 0.985 | S. cerevisiae deletion strains, locus YMR125W, strain sto1, stronger effect = lower value 1 | S. cerevisiae deletion strains, locus YMR129W, stronger effect = lower value 0.965 | S. cerevisiae deletion strains, locus YMR205C, strain PFK2, stronger effect = lower value 1.05 | S. cerevisiae deletion strains, locus YMR223W, strain ubp8, stronger effect = lower value 0.992 | S. cerevisiae deletion strains, locus YMR231W, strain pep5, stronger effect = lower value 0.988 | S. cerevisiae deletion strains, locus YMR307W, strain GAS1, stronger effect = lower value 1.08 and 1.02 | S. cerevisiae deletion strains, locus YNL067W, strain RPL9B, stronger effect = lower value 0.985 | S. cerevisiae deletion strains, locus YNL071W, strain lat1, stronger effect = lower value 0.995 | S. cerevisiae deletion strains, locus YNL128W, strain TEP1, stronger effect = lower value 0.989 | S. cerevisiae deletion strains, locus YNL153C, strain GIM3, stronger effect = lower value 0.969 | S. cerevisiae deletion strains, locus YNL175C, strain NOP13, stronger effect = lower value 1.01 | S. cerevisiae deletion strains, locus YNL183C, strain NPR1, stronger effect = lower value 0.934 | S. cerevisiae deletion strains, locus YNL197C, strain WHI3, stronger effect = lower value 1.01 | S. cerevisiae deletion strains, locus YNL209W, strain ssb2, stronger effect = lower value 0.998 | S. cerevisiae deletion strains, locus YNL224C, strain SQS1, stronger effect = lower value 1.01 | S. cerevisiae deletion strains, locus YNL233W, strain BNI4, stronger effect = lower value 0.994 | S. cerevisiae deletion strains, locus YNL248C, strain rpa49, stronger effect = lower value 0.928 | S. cerevisiae deletion strains, locus YNL250W, strain rad50, stronger effect = lower value 0.972 | S. cerevisiae deletion strains, locus YNL271C, strain bni1, stronger effect = lower value 1 | S. cerevisiae deletion strains, locus YNL298W, strain CLA4, stronger effect = lower value 0.999 | S. cerevisiae deletion strains, locus YNL307C, strain MCK1, stronger effect = lower value 0.989 | S. cerevisiae deletion strains, locus YNL322C, strain KRE1 (second series), stronger effect = lower value 0.968 | S. cerevisiae deletion strains, locus YNL322C, strain KRE1, stronger effect = lower value 0.999 | S. cerevisiae deletion strains, locus YNR049C, strain mso1, stronger effect = lower value 0.955 | S. cerevisiae deletion strains, locus YNR052C, strain pop2, stronger effect = lower value 0.999 | S. cerevisiae deletion strains, locus YOL006C, strain TOP1, stronger effect = lower value 0.903 | S. cerevisiae deletion strains, locus YOL012C, strain htz1 1.37 | S. cerevisiae deletion strains, locus YOL147C, strain pex11, stronger effect = lower value 0.999 | S. cerevisiae deletion strains, locus YOR001W, strain rrp6, stronger effect = lower value 0.984 | S. cerevisiae deletion strains, locus YOR061W, strain CKA2, stronger effect = lower value 0.964 | S. cerevisiae deletion strains, locus YOR069W, strain VPS5, stronger effect = lower value 0.999 | S. cerevisiae deletion strains, locus YOR070C, strain gyp1, stronger effect = lower value 0.986 | S. cerevisiae deletion strains, locus YOR080W, strain dia2, stronger effect = lower value 0.96 | S. cerevisiae deletion strains, locus YOR083W, strain WHI5 (second series), stronger effect = lower value 1.03 | S. cerevisiae deletion strains, locus YOR106W, strain vam3, stronger effect = lower value 0.959 | S. cerevisiae deletion strains, locus YOR136W, strain idh2, stronger effect = lower value 0.98 | S. cerevisiae deletion strains, locus YOR144C, strain elg1, stronger effect = lower value 0.994 | S. cerevisiae deletion strains, locus YOR184W, strain ser1, stronger effect = lower value 0.983 | S. cerevisiae deletion strains, locus YOR231W, strain MKK1, stronger effect = lower value 1 | S. cerevisiae deletion strains, locus YOR265W, strain rbl2, stronger effect = lower value 0.956 | S. cerevisiae deletion strains, locus YOR270C, strain vph1, stronger effect = lower value 0.972 | S. cerevisiae deletion strains, locus YOR290C, strain snf2, stronger effect = lower value 0.944 | S. cerevisiae deletion strains, locus YOR316C, strain cot1, stronger effect = lower value 0.986 | S. cerevisiae deletion strains, locus YPL051W, strain arl3, stronger effect = lower value 0.974 | S. cerevisiae deletion strains, locus YPL055C, strain LGE1, stronger effect = lower value 0.909 and 0.983 | S. cerevisiae deletion strains, locus YPL078C, strain atp4, stronger effect = lower value 0.964 | S. cerevisiae deletion strains, locus YPL106C, strain sse1, stronger effect = lower value 0.965 | S. cerevisiae deletion strains, locus YPL240C, strain hsp82, stronger effect = lower value 0.99 | S. cerevisiae deletion strains, locus YPL241C, strain CIN2, stronger effect = lower value 1.01 | S. cerevisiae deletion strains, locus YPL256C, strain CLN2, stronger effect = lower value 1.02 | S. cerevisiae deletion strains, locus YPR119W, strain clb2, stronger effect = lower value 0.987 | S. cerevisiae deletion strains, locus YPR141C, strain kar3, stronger effect = lower value 1 | S. cerevisiae deletion strains, locus YPR163C, strain tif3, stronger effect = lower value 1 | S. cerevisiae deletion strains, locus YPR167C, strain met16, stronger effect = lower value 0.999 | S. cerevisiae deletion strains, strain wtn01, stronger effect = lower value 0.987 | S. cerevisiae strains, strain wild type, stronger effect = lower value 0.99
